The structures appear in SMILES notation. The panel holds about 79,000 compounds, 15% with a hit somewhere; the sample as a whole holds those more often. The source made the active and inactive calls. No stated cut-off is given here; in the data, active means growth inhibition above about 70%; inactive means the rest.

The first experiment is described as follows: NCI Yeast Anticancer Drug Screen. Data for the cln2 rad14 strain (AID 165).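 Further: 0% = growth equal to vehicle treated cultures.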 To be noted: S. cerevisiae cln2 rad14 strain, at 50.0 µM, active compounds read high. In short, it runs like this: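 Compounds are applied to the cln2 rad14 yeast strain, and growth is then compared with that of vehicle-treated cultures to give inhibition.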
As for `ON1c2ccccc2-c2ccccc2C1(c1ccccc1)c1ccccc1`, the growth inhibition was 69.8% (inactive).
With `COc1ccc2c(c1O)-c1cccc3c1C(C2)N(CCOCCCl)CC3` (stereo not given), the growth inhibition was 12.9% (inactive).
In the case of `ClC/C(=N\N1CCCCCC1)c1ccccc1`, the growth inhibition is -10.2% (inactive).
For `CN(C)CSCCO`, the growth inhibition was -14.8% (inactive).
With `CCOC(=O)NN(C(=O)OCC)c1c(NN)n(C)c(=O)n(C)c1=O`, the growth inhibition is -10.4% (inactive).
Regarding `N#C/C(=C\c1cccs1)C(=O)c1ccco1`, the growth inhibition was 25.2% (inactive).
On to `CC(C)N1CN(C(C(=O)N[C@@H]2C(=O)N3C2SC(C)(C)C3C(=O)O)c2ccccc2)CSC1=S` (stereo not given in full), for which the growth inhibition is -7.95% (inactive).
In the case of `O=C1OCC/C1=C1/Nc2ccccc2NC1=O`, the growth inhibition is -22.2% (inactive).
With `CC1(C)CN(CCO)C(C)(C)CN1CCO`, the growth inhibition is 12.4% (inactive).
The same measure, in the same setting: for `C/C(=N\NC(=O)C(N)=O)c1c(O)cc(C)oc1=O` the value was -23.1% (inactive); for `Cc1ccc(/C=C/C(=N/NC(=O)c2ccccc2)C(C)CN(C)C)cc1` (stereo not given), -11.2% (inactive); for `CCCN(CCC#N)C(=S)Nc1ccc(C)c(C)c1`, -7.5% (inactive).
The same measure, in the same setting: the same measure for `OCc1ccc(CO)cc1`: -4.2% (inactive); for `C[C@]12C(=O)C=CCC1=CC[C@@H]1[C@@H]2[C@H]2CC3(O)C(=O)O[C@@]4(C)[C@H]5C[C@@]6(C)[C@@H]7[C@@]2(O)[C@]1(OC[C@H]6C(=O)O5)O[C@]734` (stereo not given in full): 1% (inactive); for `COC(=O)C(=O)C(/C=N/C(=S)NC1CCCCC1)=C(\O)c1ccc(F)cc1`: -5.05% (inactive).
Same read-out and setting: for `CCCCCCCCCCS(=O)(=O)CC(=O)O` the value was -12.7% (inactive); for `CC(=O)Nc1ccc(N(C)C)c(C)c1`, -7.75% (inactive); for `O=C1OC(c2cccc([N+](=O)[O-])c2)=N/C1=C\c1ccccc1`, 18.4% (inactive).
Take `C[Si](C)(C)N1CCCC1`: the growth inhibition was 12.4% (inactive).
Turning to `CC1(c2ccccc2)OC1(C)c1ccccc1` (stereo not given), the growth inhibition is -17.1% (inactive).
On the same count and under the same terms, for `CCCCN(CCO)CC(O)Cn1cnc2c(N)ncnc21` (stereo not given) the value was 0.7% (inactive); for `Cc1nn(C(=O)c2ccc(Cl)cc2)c2c1C(c1ccco1)SC(N)=N2` (stereo not given), -17.9% (inactive).
As for `O=c1[nH]c(Nc2ccc(F)c(Cl)c2)nc2nc[nH]c12`, the growth inhibition is -4.75% (inactive).
For `CC[n+]1ccccc1Br`, the growth inhibition was -7.4% (inactive).
Turning to `CN(C)c1ccc(/C=C/C(=O)/C=C/c2ccc(N(C)C)cc2)cc1`, the growth inhibition is 7.6% (inactive).
Regarding `CC1N=C(SCC(=O)c2ccc(Cl)cc2)N2C(C)N=C(SCC(=O)c3ccc(Cl)cc3)N12` (stereo not given), the growth inhibition is 0.5% (inactive).
In the case of `CCOc1ccc(/C=C2\N=C(c3ccc([N+](=O)[O-])cc3)OC2=O)cc1`, the growth inhibition was 3.45% (inactive).
As to `NC(N)=N/N=C(/c1nc2ccc([N+](=O)[O-])cc2[nH]c1=O)C(O)c1ccco1` (stereo not given), the growth inhibition is 5.95% (inactive).
On the same count and under the same terms, the same measure for `Cc1cc2c(cc1C=O)C(C)(C)CCC2`: -32.2% (inactive); for `CCOc1cc(/C=N/NC(=O)C(O)C(O)C(O)C(O)CO)ccc1O` (stereo not given): 4.45% (inactive); for `CC(=O)N1N=C(c2ccc(OCC(O)CN3CCN(CC(O)COc4ccc(C5=NN(C(C)=O)C(c6ccccc6)C5)cc4)CC3)cc2)CC1c1ccccc1` (stereo not given): -30.4% (inactive).
Regarding `CC(=O)Oc1cccn2c(C(=O)C(=O)c3ccc4c(OC(C)=O)cccn34)ccc12`, the growth inhibition was -0.55% (inactive).
Same read-out and setting: for `CNC(=O)N(CC1CCCCC1)c1nc2c(=O)n(C)c(=O)[nH]c2s1` the value was -22.7% (inactive).
With `O=C(O)c1ccc(Cl)c2ncccc12`, the growth inhibition is -28.2% (inactive).
In the case of `O=C(O)C1(Nc2ccc(Cl)cc2)CCCC1`, the growth inhibition was -1.45% (inactive).
In the case of `NC1=Nc2cc(Cl)ccc2Sc2nc3ccccc3n21`, the growth inhibition is 0.55% (inactive).
With `COc1ccc(/C=C2\CCCC3=C2NC(=S)NC3c2ccc(OC)cc2)cc1` (stereo not given), the growth inhibition is 5.9% (inactive).
Consider `CCOCC(=O)O`, for which the growth inhibition is -32.2% (inactive).
Turning to `CC(=O)N=c1ccc2nc(N)nn(O)c-2c1`, the growth inhibition is -4.95% (inactive).
As for `C=CCc1nc2c([nH]1)c(=O)n(C)c(=O)n2C`, the growth inhibition was 11.7% (inactive).

Another experiment can be described thus: NCI Yeast Anticancer Drug Screen. Data for the bub3 strain (AID 167). To be noted: S. cerevisiae bub3 mutant strain, at 50.0 µM, active compounds read high. Put shortly: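 Compounds were applied to a genetically altered yeast strain carrying a cell-cycle control defect. Growth inhibition was scored against vehicle-treated controls.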
Regarding `ON1c2ccccc2-c2ccccc2C1(c1ccccc1)c1ccccc1`, the growth inhibition was 71.5% (active).
Same read-out and setting: the same measure for `COc1ccc2c(c1O)-c1cccc3c1C(C2)N(CCOCCCl)CC3` (stereo not given): 3.15% (inactive).
Still for that read-out and setting: the same measure for `ClC/C(=N\N1CCCCCC1)c1ccccc1`: -1.6% (inactive); for `CN(C)CSCCO`: -5.1% (inactive).
For `CCOC(=O)NN(C(=O)OCC)c1c(NN)n(C)c(=O)n(C)c1=O`, the growth inhibition is 12.4% (inactive).
Turning to `N#C/C(=C\c1cccs1)C(=O)c1ccco1`, the growth inhibition was 17.2% (inactive).
Still for that read-out and setting: the same measure for `CC(C)N1CN(C(C(=O)N[C@@H]2C(=O)N3C2SC(C)(C)C3C(=O)O)c2ccccc2)CSC1=S` (stereo not given in full): -9.85% (inactive); for `O=C1OCC/C1=C1/Nc2ccccc2NC1=O`: -16.4% (inactive); for `CC1(C)CN(CCO)C(C)(C)CN1CCO`: -27.7% (inactive).
As for `C/C(=N\NC(=O)C(N)=O)c1c(O)cc(C)oc1=O`, the growth inhibition was 1.8% (inactive).
The same measure, in the same setting: the same measure for `Cc1ccc(/C=C/C(=N/NC(=O)c2ccccc2)C(C)CN(C)C)cc1` (stereo not given): 0.25% (inactive); for `CCCN(CCC#N)C(=S)Nc1ccc(C)c(C)c1`: -41.6% (inactive); for `OCc1ccc(CO)cc1`: 8.65% (inactive).
Regarding `C[C@]12C(=O)C=CCC1=CC[C@@H]1[C@@H]2[C@H]2CC3(O)C(=O)O[C@@]4(C)[C@H]5C[C@@]6(C)[C@@H]7[C@@]2(O)[C@]1(OC[C@H]6C(=O)O5)O[C@]734` (stereo not given in full), the growth inhibition is -22.4% (inactive).
`COC(=O)C(=O)C(/C=N/C(=S)NC1CCCCC1)=C(\O)c1ccc(F)cc1`: the growth inhibition is -15.8% (inactive).
Take `CCCCCCCCCCS(=O)(=O)CC(=O)O`: the growth inhibition is -8.3% (inactive).
In the case of `CC(=O)Nc1ccc(N(C)C)c(C)c1`, the growth inhibition was 12.9% (inactive).
Consider `O=C1OC(c2cccc([N+](=O)[O-])c2)=N/C1=C\c1ccccc1`, for which the growth inhibition is 15.3% (inactive).
Same read-out and setting: for `C[Si](C)(C)N1CCCC1` the value was 3.5% (inactive); for `CC1(c2ccccc2)OC1(C)c1ccccc1` (stereo not given), 21.1% (inactive).
The same measure, in the same setting: the same measure for `CCCCN(CCO)CC(O)Cn1cnc2c(N)ncnc21` (stereo not given): -5.65% (inactive).
On the same count and under the same terms, for `Cc1nn(C(=O)c2ccc(Cl)cc2)c2c1C(c1ccco1)SC(N)=N2` (stereo not given) the value was -18.1% (inactive).
For the compound `O=c1[nH]c(Nc2ccc(F)c(Cl)c2)nc2nc[nH]c12`, the growth inhibition is 2.55% (inactive).
As to `CC[n+]1ccccc1Br`, the growth inhibition was 6.05% (inactive).
Consider `CN(C)c1ccc(/C=C/C(=O)/C=C/c2ccc(N(C)C)cc2)cc1`, for which the growth inhibition was -12.2% (inactive).
Consider `CC1N=C(SCC(=O)c2ccc(Cl)cc2)N2C(C)N=C(SCC(=O)c3ccc(Cl)cc3)N12` (stereo not given), for which the growth inhibition is -6.85% (inactive).
Take `CCOc1ccc(/C=C2\N=C(c3ccc([N+](=O)[O-])cc3)OC2=O)cc1`: the growth inhibition was 15.6% (inactive).
`NC(N)=N/N=C(/c1nc2ccc([N+](=O)[O-])cc2[nH]c1=O)C(O)c1ccco1` (stereo not given): the growth inhibition is -15.3% (inactive).
Still for that read-out and setting: for `Cc1cc2c(cc1C=O)C(C)(C)CCC2` the value was 2.85% (inactive); for `CCOc1cc(/C=N/NC(=O)C(O)C(O)C(O)C(O)CO)ccc1O` (stereo not given), 39.8% (inactive).
Regarding `CC(=O)N1N=C(c2ccc(OCC(O)CN3CCN(CC(O)COc4ccc(C5=NN(C(C)=O)C(c6ccccc6)C5)cc4)CC3)cc2)CC1c1ccccc1` (stereo not given), the growth inhibition was -25.9% (inactive).
Turning to `CC(=O)Oc1cccn2c(C(=O)C(=O)c3ccc4c(OC(C)=O)cccn34)ccc12`, the growth inhibition was -4.85% (inactive).
For the compound `CNC(=O)N(CC1CCCCC1)c1nc2c(=O)n(C)c(=O)[nH]c2s1`, the growth inhibition is -4.25% (inactive).
On to `O=C(O)c1ccc(Cl)c2ncccc12`, for which the growth inhibition was -9.75% (inactive).
Turning to `O=C(O)C1(Nc2ccc(Cl)cc2)CCCC1`, the growth inhibition is 9.65% (inactive).
Still for that read-out and setting: for `NC1=Nc2cc(Cl)ccc2Sc2nc3ccccc3n21` the value was 10.9% (inactive).
With `COc1ccc(/C=C2\CCCC3=C2NC(=S)NC3c2ccc(OC)cc2)cc1` (stereo not given), the growth inhibition was -1.95% (inactive).
As for `CCOCC(=O)O`, the growth inhibition is 39.2% (inactive).
For the compound `CC(=O)N=c1ccc2nc(N)nn(O)c-2c1`, the growth inhibition is -33.6% (inactive).
For the compound `C=CCc1nc2c([nH]1)c(=O)n(C)c(=O)n2C`, the growth inhibition is -6.8% (inactive).
